This is part of a sample that, as a whole, favours compounds with a hit. Of some 83,000 tested, about 20% had one in any assay.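 Single-concentration screen, 48 h exposure, 96-well plates. Endpoint: percent growth. Below 10 = active.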 Calls of active or inactive are those of the source.
test system: M14 melanoma; experiment: NCI-60 one-dose screen, 48 h (100 = growth as untreated, 0 = no growth, -100 = all killed); conditions: 10 µM unless noted

Question: Which growth does the source give for `CCn1c(Cc2ccccc2Nc2c(Cl)cccc2Cl)nnc1SCC(=O)Nc1cccc(OC)c1` here?
Answer: Its growth is 76.4% (inactive).

Question: Which growth does the source give for `COc1ccc2nc(C)cc(Sc3nc4ccccc4s3)c2c1` here?
Answer: Its growth is 65.5% (inactive).

Question: How did the growth turn out when `COc1cnc2c(c1)C(=O)c1c-2n(CCCN2CCN(C)CC2)c(=O)c2cc(Cl)ccc12` was run?
Answer: The growth was -54.4% (active).

Question: `c1cn2cc(-c3ccc4ncn(C5CCCCC5)c4c3)nc(-c3ccc4c(c3)ncn4C3CCCCC3)c2n1` was tested. Which growth did it give?
Answer: Its growth is -50.8% (active).

Question: For `CN1C(=O)N(C)C2C1NN=c1s/c(=C\c3ccc(C(F)(F)F)cc3)c(=O)n12` (stereo not drawn), which growth is on record?
Answer: Its growth is 16% (inactive).

Question: `CN1C(=O)N(C)C2C1NN=c1s/c(=C\c3ccsc3)c(=O)n12` (stereo not drawn) was tested. Which growth did it give?
Answer: Its growth is 22.7% (inactive).

Question: Which growth does the source give for `C/C(=N\Nc1ccc([N+](=O)[O-])cn1)c1ccc(N)cc1` here?
Answer: Its growth is 106% (inactive).

Question: Which growth does the source give for `COc1ccccc1/C=N\Nc1ccc([N+](=O)[O-])cn1` here?
Answer: The growth was 94.4% (inactive).

Question: How did the growth turn out when `CCCCCCCCCCCCCCCCCC(=O)[O][Sn]([CH2]CCC)([CH2]CCC)[CH2]CCC` was run?
Answer: The growth was -91.1% (active).

Question: With `C[C@H](NC(=O)c1snnc1C1CC1)c1c(F)cccc1Cl` as the compound, how does the growth read?
Answer: The growth was 116% (inactive).

Question: For `CC(C)c1cccc(C#N)c1`, which growth is on record?
Answer: The growth was 95.2% (inactive).

Question: With `CN1C(=O)N(C)C2C1NN=c1s/c(=C\c3ccc(Br)cc3)c(=O)n12` (stereo not drawn) as the compound, how does the growth read?
Answer: The growth was 32.8% (inactive).

Question: With `O=C1SCN(Cc2ccccc2)CN1Cc1ccccc1` as the compound, how does the growth read?
Answer: The growth was 99.1% (inactive).

Question: How did the growth turn out when `C[N+](C)(C)CC(=O)N/N=C\c1ccco1` was run?
Answer: Its growth is 111% (inactive).

Question: For `COc1cc(C2CC(c3ccc(Cl)cc3)=NN2C(C)=O)ccc1Oc1nc2c(c(=O)n(C)c(=O)n2C)n1C` (stereo not drawn), which growth is on record?
Answer: The growth was 67.8% (inactive).

Question: `CCN1CCN(Cc2ccc(NC(=O)Nc3ccc(-n4ccc5c(NC(=O)c6ccccc6)nccc54)cc3)cc2C(F)(F)F)CC1` was tested. Which growth did it give?
Answer: The growth was -65.1% (active).

Question: For `Nc1nc(N)c2cc(NCc3ccc(Cl)c(Cl)c3)ccc2n1`, which growth is on record?
Answer: The growth was -84% (active).

Question: For `O=c1oc2ccccc2cc1-c1cc(-c2ccc(-c3cc(-c4cc5ccccc5oc4=O)nc(-c4cc5ccccc5oc4=O)c3)cc2)cc(-c2cc3ccccc3oc2=O)n1`, which growth is on record?
Answer: The growth was 103% (inactive).

Question: Which growth does the source give for `C=C1C(=O)O[C@H]2[C@H]1CC/C(COC(=O)N[C@@H](Cc1c[nH]c3ccccc13)C(=O)OC)=C\CC[C@@]1(C)O[C@@H]21` here?
Answer: The growth was -45.3% (active).

Question: How did the growth turn out when `COc1cc(OC)c(Cl)cc1N` was run?
Answer: Its growth is 115% (inactive).

Question: How did the growth turn out when `COC(=O)c1ccc2c(c1)nc(-c1cc3ccccc3[nH]c1=O)n2-c1cc(C(C)(C)C)[nH]n1` was run?
Answer: The growth was 58.2% (inactive).

Question: With `Fc1ccc(-c2nc(-c3ccc(-c4nc5ccc(F)cc5[nH]4)cc3)no2)cc1` as the compound, how does the growth read?
Answer: Its growth is 62.3% (inactive).

Question: `CCCC(CCC)(C(N)=O)C(=O)O` was tested. Which growth did it give?
Answer: Its growth is 108% (inactive).

Question: For `CNC(=O)OC1C(O[C@H]2C[C@H]3[C@@H]4CC=C5C[C@@H](O)CC[C@]5(C)[C@H]4CC[C@]3(C)[C@H]2[C@H](C)C(=O)CCC(C)C)OCC(O)C1OC1OCC(O)C(O)C1OC(=O)c1ccc(OC)cc1` (stereo partly drawn), which growth is on record?
Answer: The growth was -65.5% (active).

Question: How did the growth turn out when `CC(=O)O[C@@H]1CC2C(C)(C)CCCC2(C)C2=C1C(=O)C(C(C)C)=CC2=O` (stereo partly drawn) was run?
Answer: Its growth is -60.9% (active).

Question: For `CC(=O)Oc1c(Cl)c(Cl)c(Cl)c(Cl)c1Cl`, which growth is on record?
Answer: Its growth is 105% (inactive).

Question: For `Oc1c(C(Nc2ccccc2Br)c2ccccc2)ccc2cccnc12` (stereo not drawn), which growth is on record?
Answer: The growth was -14.2% (active).

Question: For `O=C1C(Cl)=C(Nc2cccc3ccccc23)C(=O)c2ccccc21`, which growth is on record?
Answer: The growth was 87.8% (inactive).

Question: How did the growth turn out when `Nc1c(C(=O)Nc2ccccc2)sc2nc3c(cc12)C(=O)CCC3` was run?
Answer: Its growth is 1.11% (active).

Question: With `CCOCCNc1ccc(S(=O)(=O)c2ccc(N)cc2)cc1N` as the compound, how does the growth read?
Answer: The growth was 112% (inactive).

Question: How did the growth turn out when `CCCCSc1ncnc2c1ncn2C1CCCCO1` (stereo not drawn) was run?
Answer: The growth was 103% (inactive).

Question: Which growth does the source give for `CCNCCCn1c2c(c3ccc(Cl)cc3c1=O)C(=O)c1cc(OC)cnc1-2` here?
Answer: The growth was 40% (inactive).

Question: With `COc1ccc2nc3ccccc3c(NCc3ccc(C)cc3)c2c1` as the compound, how does the growth read?
Answer: The growth was 28.7% (inactive).

Question: `C=CCOC(=O)C1=C(C)NC2=C(C(=O)CCC2)C1c1ccc(F)cc1` (stereo not drawn) was tested. Which growth did it give?
Answer: Its growth is 96.1% (inactive).

Question: For `O=C(O)C(CCc1ccccc1)NCc1ccccc1` (stereo not drawn), which growth is on record?
Answer: Its growth is 79.6% (inactive).

Question: How did the growth turn out when `COc1ncnc2[nH]cc(CN3CCN(c4ccc(F)cc4)CC3)c12` was run?
Answer: Its growth is 106% (inactive).

Question: `O=S(=O)(Cc1ccc(Cl)cc1Cl)c1ccc(Cl)cc1` was tested. Which growth did it give?
Answer: The growth was 9.79% (active).

Question: Which growth does the source give for `COc1ccc(-c2nc3ccccc3n3cccc23)cc1` here?
Answer: Its growth is 100% (inactive).

— PubChem BioAssay (NCI)
